# In PubChem BioAssay (NCI):
# About 83,000 compounds went through this panel and 20% of them were active in at least one assay; those are over-represented in the sample as a whole.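 Note: values are percent growth. 100 is the growth of untreated cells, values between 100 and 0 indicate rising inhibition; between -100 and 0 indicates cell death.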 The source made the active and inactive calls. Rule for the calls: active = growth percent below 10; inactive = the rest.
# How the values were obtained:
# Assay in all cases: NCI-60 one-dose screen, 48 h (100 = growth as untreated, 0 = no growth, -100 = all killed)
# Conditions in all cases: 10 µM unless noted
# [1] = tested on: SK-MEL-2 melanoma
# [2] = tested on: EKVX NSCLC
# [3] = tested on: SN12C renal
# [4] = tested on: TK-10 renal
# [5] = tested on: ACHN renal
# [6] = tested on: CAKI-1 renal
# [7] = tested on: CCRF-CEM leukemia
# [8] = tested on: MOLT-4 leukemia
# [9] = tested on: UO-31 renal
# [10] = tested on: A498 renal
SMILES,growth [1],growth [2],growth [3],growth [4],growth [5],growth [6],growth [7],growth [8],growth [9],growth [10]
C#CCN(C)CCCOc1ccc(N(CC)C(=O)c2cc(C(C)C)c(O)cc2O)cc1Cl,-57.9% (active),-7.81% (active),-52.1% (active),11.1% (inactive),11.6% (inactive),9.89% (active),7.35% (active),-33.6% (active),,
OCCn1cc(-c2nc3ccc4[nH]ncc4c3c3c2CCCC3)cn1,43.3% (inactive),32.8% (inactive),,16.5% (inactive),16.3% (inactive),1.75% (active),48.4% (inactive),31.2% (inactive),22.3% (inactive),-3.55% (active)
NS(=O)(=O)c1ccc(Nc2nc(SCC(=O)c3ccc(F)cc3)nc3ccccc23)cc1,48.3% (inactive),39.1% (inactive),53.8% (inactive),80.9% (inactive),49.7% (inactive),47.3% (inactive),26.9% (inactive),16.8% (inactive),,
CN1CCN(C(=O)CCN(C(=O)Oc2cc3c(c4ccccc24)[C@H](CCl)CN3C(=O)c2cc3cc(OCCCN4CCC4)ccc3[nH]2)[C@H]2CCSSC2)CC1,-83% (active),-89.3% (active),0.64% (active),,-30.5% (active),-58.3% (active),-35.6% (active),-35.3% (active),,-40.9% (active)
O=C(N/N=C/c1ccsc1)c1[nH]c2ccc(Br)cc2c1-c1ccccc1,-82.8% (active),-26.3% (active),-87.5% (active),,-28% (active),-21.8% (active),6.69% (active),-8.25% (active),,-48.1% (active)
COc1ccc(N=Nc2c(N)nn3c(-c4ccc(OC)c(OC)c4)ccnc23)cc1,103% (inactive),103% (inactive),,88.6% (inactive),77.4% (inactive),-60.2% (active),86.9% (inactive),100% (inactive),108% (inactive),95.7% (inactive)
COc1ccc2c(c1)c(-c1cc(N)n3nc(-c4c[nH]c5ccccc45)cc3n1)cn2C,-65.4% (active),-79.6% (active),,-92.5% (active),-79.6% (active),-70.2% (active),-25.1% (active),-1.51% (active),-71.1% (active),-57.8% (active)
COc1cc2cc(C(=O)N3C[C@@H](CCl)c4c3cc(OC(=O)N(CCC(=O)N3CCN(C)CC3)C3CCCCC3)c3ccccc43)[nH]c2c(OC)c1OC,-82.4% (active),-78.8% (active),,-71.3% (active),-84.6% (active),-79.1% (active),-34.3% (active),-19.8% (active),,-19.9% (active)
O=C(N=Nc1c(O)[nH]c2ccc(Cl)cc12)c1ccc2nc(-c3ccc(Cl)cc3)[nH]c2c1,11.8% (inactive),29.9% (inactive),,52.3% (inactive),73.4% (inactive),82.8% (inactive),3.93% (active),6.71% (active),87.3% (inactive),47.8% (inactive)
c1n[nH]cc1-c1nc2ccc3cn[nH]c3c2c2c1CCCC2,104% (inactive),69.1% (inactive),,104% (inactive),73.5% (inactive),39.2% (inactive),104% (inactive),92.7% (inactive),61.1% (inactive),93.8% (inactive)
N#CC1=C(c2cccs2)Nc2c(c(-c3ccccc3)nn2-c2ccccc2)C12C(=O)Nc1ccc(Br)cc12 (stereo unspecified),-17.2% (active),7.42% (active),,12.1% (inactive),-11% (active),9.64% (active),1.86% (active),-3.33% (active),6.38% (active),-10.8% (active)
Clc1ccc(-c2nc3c4c(-c5ccccc5)c(-c5ccccc5)n(Cc5ccccc5)c4ncn3n2)cc1,-10.4% (active),2.2% (active),,24.1% (inactive),-4.9% (active),-20.1% (active),-2.09% (active),-5.99% (active),1.71% (active),-17.4% (active)
Cc1cnc2ccc(Oc3ccccc3-c3ccccc3)nn12,108% (inactive),100% (inactive),,106% (inactive),105% (inactive),94.5% (inactive),103% (inactive),107% (inactive),,116% (inactive)
COc1cccc(NC(=O)c2ccc(NC(=O)CCl)s2)c1,,95% (inactive),,54.8% (inactive),66.4% (inactive),53.8% (inactive),1.03% (active),-7.31% (active),62.1% (inactive),108% (inactive)
S=C(Nc1ccc(OCc2nc3ccc(Cl)cc3[nH]2)cc1)NC1CCCCC1,,-7.76% (active),,-10.8% (active),-16% (active),-5.65% (active),5.6% (active),1.31% (active),-7.63% (active),-1.77% (active)
O=C(Cc1c(-c2ccccc2[N+](=O)[O-])n(-c2ncnc3c2c(-c2ccccc2)c(-c2ccccc2)n3Cc2ccccc2)[nH]c1=O)c1ccc(Cl)c(Cl)c1,,14.6% (inactive),12.6% (inactive),38.5% (inactive),25.4% (inactive),9.03% (active),13.2% (inactive),24.1% (inactive),41.7% (inactive),56.1% (inactive)
COc1ccc([C@H]2C(C(=O)c3ccc(Cl)cc3)C3(N[C@@H]2c2ccccc2)C(=O)Nc2ccccc23)cc1 (stereo partly specified),,21.6% (inactive),6.41% (active),43.4% (inactive),11.2% (inactive),14% (inactive),45.8% (inactive),18.9% (inactive),,40.2% (inactive)
COc1ccc(-c2cc(-c3cc(OC)c(OC)c(OC)c3)[nH]c(=O)c2C#N)cc1,,65.6% (inactive),8.1% (active),40.8% (inactive),-25.4% (active),47% (inactive),76.7% (inactive),80.1% (inactive),-24.9% (active),-2.4% (active)
O=C(Nc1nc2ccc([N+](=O)[O-])cc2s1)Nc1ccccc1F,,5.56% (active),2.55% (active),17.9% (inactive),1.6% (active),-8.16% (active),15.5% (inactive),15.7% (inactive),6.12% (active),-18.3% (active)
Cc1ccc(C(=O)Nc2cc(-n3ccnc3C)cc(C(F)(F)F)c2)cc1C#Cc1cnc2cccnn12,,3.81% (active),-8.57% (active),11.6% (inactive),-6.55% (active),-41.4% (active),5.01% (active),4.23% (active),0.162% (active),-18.4% (active)

SMILES,growth [1],growth [2],growth [3],growth [4],growth [5],growth [6],growth [7],growth [8],growth [9],growth [10]
COc1ccc(NC(=O)CSc2nnc(-c3ccc(-c4nc5ccc(Cl)cc5[nH]4)cc3)o2)cc1,,23.3% (inactive),6.13% (active),112% (inactive),2.97% (active),8.1% (active),54.2% (inactive),37.5% (inactive),71.4% (inactive),60.2% (inactive)
CC(=O)c1c2c(c3ccc4c5ccccc5ccc4n13)C(=O)c1ccccc1C2=O,,77% (inactive),89.9% (inactive),118% (inactive),75.6% (inactive),85.6% (inactive),99.9% (inactive),90.6% (inactive),59.3% (inactive),189% (inactive)
Fc1cccc(CNc2nc(SCCN3CCOCC3)nc3c2cnn3CC(Cl)c2ccc(Br)cc2)c1 (stereo unspecified),,41.1% (inactive),36.5% (inactive),46.7% (inactive),17.3% (inactive),26.7% (inactive),6.67% (active),-23.8% (active),-3.52% (active),57.2% (inactive)
COc1cc(C=O)ccc1OC(=O)c1cc(-c2ccc(C)cc2)n(-c2ccc(S(C)(=O)=O)cc2)n1,,98.8% (inactive),99.2% (inactive),126% (inactive),104% (inactive),93.5% (inactive),96.9% (inactive),91.4% (inactive),85.6% (inactive),143% (inactive)
Nc1nnc(-c2cncc(Br)c2)c(-c2c[nH]c3ccc(Cl)cc23)n1,,78.4% (inactive),83.2% (inactive),111% (inactive),66.1% (inactive),59.1% (inactive),52.9% (inactive),54.4% (inactive),,112% (inactive)
CCCCNC(=S)Nc1ccc(OCc2nc3ccc(Cl)cc3[nH]2)cc1,,28.9% (inactive),19.2% (inactive),36.6% (inactive),5.02% (active),21.6% (inactive),7.96% (active),9.85% (active),5.99% (active),90% (inactive)
O=C(N/N=C/c1ccc(Cl)cc1)c1ccc(OCc2nc3ccc(Cl)cc3[nH]2)cc1,,32.1% (inactive),30.4% (inactive),12.4% (inactive),28.6% (inactive),73.6% (inactive),66.7% (inactive),15% (inactive),11.1% (inactive),129% (inactive)
COc1ccc2[nH]c(=O)c(CSc3ccccc3Nc3nccc(-c4ccc5c(c4)OCO5)n3)cc2c1,,88% (inactive),89.4% (inactive),99.7% (inactive),90.4% (inactive),68.5% (inactive),69.8% (inactive),50.1% (inactive),75.8% (inactive),107% (inactive)
Cc1ccc(S(=O)(=O)Nc2ccc(-c3ccc4c(c3)NC(=O)/C4=C\c3ccc[nH]3)cc2)cc1,,35.7% (inactive),85.8% (inactive),98.4% (inactive),93.5% (inactive),87.3% (inactive),62.3% (inactive),68.1% (inactive),93.9% (inactive),112% (inactive)
Cc1nc(N)ncc1-c1ccc2ncnc(N3CCc4cc(F)c(Cl)cc43)c2c1,,20.3% (inactive),54.9% (inactive),5.99% (active),27.2% (inactive),14.1% (inactive),77.8% (inactive),11.1% (inactive),27.6% (inactive),25.3% (inactive)
CC1=C(C(=O)Nc2ccccc2)C(c2ccc3ccccc3c2)n2c(nc3ccccc32)N1 (stereo unspecified),,85% (inactive),14.4% (inactive),116% (inactive),52.7% (inactive),60.9% (inactive),11.1% (inactive),12.7% (inactive),75% (inactive),134% (inactive)
CCCN(CCC)S(=O)(=O)c1ccc(C(=O)O)cc1.CCCN(CCC)S(=O)(=O)c1ccc(C(=O)O)cc1.[Cl][Pt+2][Cl].[NH2-].[NH2-],,44.8% (inactive),12.4% (inactive),109% (inactive),13.4% (inactive),32.4% (inactive),50.4% (inactive),-2.08% (active),98.4% (inactive),91.5% (inactive)
CC[C@@]12CC(C(=O)OC)=C3Nc4cc5c(cc4[C@@]34CCN(C[C@H]3O[C@H]31)[C@@H]24)[C@@H]1[C@H](O5)[C@@H](O)[C@@]2(CC)CC(C(=O)OC)=C3Nc4cc(O)ccc4[C@@]34CCN1[C@@H]24,,-14.9% (active),-16.8% (active),-41.1% (active),-26.4% (active),-55.8% (active),2.67% (active),-15.9% (active),-66.2% (active),-77.1% (active)
O=C(CSc1nnc(-c2ccc(-c3nc4ccc(Cl)cc4[nH]3)cc2)o1)Nc1ccccc1,,21.1% (inactive),4.03% (active),114% (inactive),-56.4% (active),-33.5% (active),41.5% (inactive),10.7% (inactive),60.6% (inactive),
CCN1C(=O)N(CC)C2NNC(Sc3c(C(=O)O)c4ccccc4n(CC(C)C)c3=O)=NC21 (stereo unspecified),,38.5% (inactive),,52.7% (inactive),28.7% (inactive),46.1% (inactive),7.54% (active),6.5% (active),39.5% (inactive),133% (inactive)
COc1ccc(-c2nc3ccc(-c4nnc(SCc5ccccc5)o4)cc3[nH]2)cc1,,-0.06% (active),-66.3% (active),,-85.2% (active),-77.1% (active),13.9% (inactive),11.5% (inactive),-44.2% (active),-36.2% (active)
C#CCCCNCCNc1ccnc2cc(Cl)ccc12,,70.3% (inactive),74.2% (inactive),82.9% (inactive),87.7% (inactive),44.5% (inactive),77.6% (inactive),65.1% (inactive),,108% (inactive)
CN(C)c1nc(NCCNS(=O)(=O)c2ccc(C(=O)/C=C/c3ccc(F)cc3)cc2)nc(N2CCOCC2)n1,,59% (inactive),64.3% (inactive),72.2% (inactive),78.6% (inactive),57.3% (inactive),22.5% (inactive),-6.53% (active),60.1% (inactive),86.5% (inactive)
CN1CCN(c2ccc3c4c(cccc24)C(=O)N(c2cccc(-c4nn(-c5ccccc5)cc4-c4nc5ccccc5s4)c2)C3=O)CC1,,107% (inactive),94.8% (inactive),119% (inactive),101% (inactive),97% (inactive),60.3% (inactive),47.5% (inactive),68.5% (inactive),
